The panel holds about 83,000 compounds, 20% with a hit somewhere; the sample as a whole holds those more often.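 Method: cells in 96-well plates; compound added at one concentration; 48 h incubation; percent growth measured; values under 10 scored active.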 Values without a mark were called inactive. The source made the active and inactive calls.
The molecules below were run on UACC-62 melanoma (assay: NCI-60 one-dose screen, 48 h (100 = growth as untreated, 0 = no growth, -100 = all killed)). Conditions: 10 µM unless noted.

SMILES | growth
CN1CCN(Cc2ccc(NC(=O)c3cncc(C#Cc4cnc5ccc(N6CCN(C)CC6)nn45)c3)cc2C(F)(F)F)CC1 | 92.2%
O=C(O)c1cn(C2CC2)c2cc(N3CCN(C(=O)CN4C(=O)CSC4=O)CC3)c(F)cc2c1=O | 91%
NC/C(=C/F)COc1ccc2nc(NCc3cccnc3)oc2c1 | 101%
C=C(C)[C@@H]1CC[C@]2(C(=O)NCCCCCN(CCC#N)CCC#N)CC[C@]3(C)[C@H](CC[C@@H]4[C@@]5(C)CCC(=O)C(C)(C)[C@@H]5CC[C@]43C)[C@@H]12 | 84%
CCCCNNC(=O)c1ccc(-c2cccc(F)c2F)cc1 | 8.48% (active)
C#Cc1ccc(C(=O)NCc2ccc(/C=C/C(=O)c3nccn3C)cc2)cc1 | 21%
COc1ccc(/C(N)=N/C(N)=N/c2nc3ccccc3s2)cc1 | 59.6%
O=C(CN1CCN(c2cc(=O)[nH]c3ccc(F)cc23)CC1)Nc1ccc(Cl)cc1 | 47.9%
Cc1ccc(-n2cc(/C=C/C(=O)c3ccc(O)cc3)c(-c3ccc(S(C)(=O)=O)cc3)n2)cc1 | 59.6%
O=S(=O)(NCCCNc1nccc(-c2[nH]c(-c3ccccc3)nc2-c2ccc(Cl)c(O)c2)n1)c1cccc(F)c1 | 19.3%
Cc1cc(-c2ccc(Cl)cc2)n(Cc2nnc(SCC(=O)Nc3ccc(S(N)(=O)=O)cc3)n2C2CCCCC2)n1 | 99.2%
Oc1cccc2ccc(-c3nnc(SCc4ccc(O)c5ncccc45)n3-c3ccccc3)nc12 | -4.13% (active)
Cc1ccc(-c2nn(-c3ccccc3)cc2/C=C/C(=O)c2ccc(NC(=O)CCCCCCC(=O)NO)cc2)cc1 | 53.3%
CC(C)(C)c1ccc(C(=O)Nc2sc3c(c2C(N)=O)CCC(O)C3)cc1 (stereo not given) | 39.4%
O=C(Nc1ccc2c(ccn2Cc2ccccn2)c1)c1ccnnc1 | 86.3%
CC(C)(C)c1ccc(C(=O)Nc2sc3c(c2C(N)=O)CC/C(=N\O)C3)cc1 | 12.7%
NC(N)=Nc1ccc(Oc2cccc(Nc3ccc(Cl)cc3)c2)cn1 | 43.3%
CCc1cccc(NC(=O)CNc2cc(S(=O)(=O)N(C)C)cc(C)c2C)c1 | 72.5%

SMILES | growth
COc1ccc(N2C(=O)c3cc(Cl)ccc3NC2SCc2ccccc2)cc1 (stereo not given) | 70.3%
O=C(CN1CCN(c2cc(=O)n(-c3ccccc3)c3ccccc23)CC1)Nc1nc(-c2ccc(Cl)cc2)cs1 | 61.5%
COc1ccc(C2c3sc4c(C)cccc4c3Oc3nc(CC(=O)Nc4ccccc4)[nH]c(=O)c32)cc1 (stereo not given) | 63.2%
O=C(/C=C/c1ccc(F)cc1)c1ccc(O)cc1 | 88%
Cn1ccnc1C(=O)/C=C/c1ccc(NC(=O)c2c(F)c(F)c(F)c(F)c2F)cc1 | 97.2%
Nc1cc(-c2c[nH]c3ccc(Br)cc23)nc2cc(-c3c[nH]c4ccc(Br)cc34)nn12 | 11.6%
C#CCC#CCN1CCC[C@H]1C(=O)NCC(=O)OC | 104%
COc1cc(/C=C/C(=O)c2ccc(NC(=O)CSc3nnc(-c4ccc(-c5nc6ccc(Cl)cc6[nH]5)cc4)o3)cc2)cc(OC)c1OC | 74.2%
Oc1cccc2ccc(-c3nnc(SCc4ccc(O)c5ncccc45)o3)nc12 | 9.35% (active)
NS(=O)(=O)c1ccc(Nc2nc(SCc3ccccc3)nc3ccccc23)cc1 | 70%
O=C1[C@@H]2Cc3c([nH]c4ccccc34)[C@H](c3c(Cl)cccc3Cl)N2C(=O)CN1C1CCN(CC2CCCCC2)CC1 | 79.5%
NS(=O)(=O)c1ccc(Nc2nc(N/N=C/c3c[nH]c4ccccc34)nc(Nc3ccccc3)n2)cc1 | 38.3%
N#Cc1c(-c2cccs2)cc(-c2cnccn2)nc1SCC(=O)Nc1ccc(Br)cc1 | 78.9%
COc1ccc(Cn2cc3c(c2-c2cc(OC)c(OC)c(OC)c2)CCc2c(CN4CCOCC4)noc2-3)cc1 | 19.1%
C=CCn1c(SCC(=O)Nc2ccc(C(=O)/C=C/c3ccc(C)cc3)cc2)nnc1-c1c[nH]c2ccccc12 | 67.9%
COc1ccccc1C(=O)Nc1cccc2c1C(=O)C(=O)C=C2 | 105%
COc1cc(-c2nn(C(C)(C)C)cc2-c2ccnc(NCCCNS(=O)(=O)c3ccc(Cl)cc3)n2)ccc1Cl | 61.7%
